# Data as given in the supplement of paper PMC10720658.
# Structures can show the parent of a compound that is named as a salt. ± gives the standard deviation of the averaged measurements.
# System: AEK1 (Tb927.3.2440)
# Assay: percent reduction in TR-FRET probe signal relative to DMSO control; higher = stronger displacement of ATP-site probe (binding)
# Details: 1 µM; incubation time 1 h
row,Structure (SMILES),percent reduction in TR-FRET probe signal [%]
1,O=c1ncn2nc(Sc3ccc(F)cc3F)ccc2c1-c1c(Cl)cccc1Cl,9.39 ± 14
2,COc1ncc(-c2cc(-c3ncc(CN4C[C@@H](C)O[C@@H](C)C4)o3)c3cn[nH]c3c2)cc1NS(C)(=O)=O,-2.16 ± 6.2
3,O=C1c2ccccc2-c2n[nH]c3cccc1c23,-3.83 ± 17
4,C=CC(=O)Nc1ccc(CN2C(=O)N(c3cc(OC)cc(OC)c3)Cc3cnc(Nc4ccc(N5CCN(C)CC5)cc4)nc32)cc1,4.12 ± 14
5,CNC(=O)c1ccccc1Nc1nc(Nc2ccc(N3CCOCC3)cc2OC)ncc1Cl,25.1 ± 15
6,CCN1/C(=C/C(C)=O)Sc2ccc(OC)cc21,2.44 ± 5.9
7,COc1cccc(-n2c(=O)[nH]c3cc(Cl)n(-c4ccc(-c5cccc(OC)c5O)cc4)c3c2=O)c1,-7.49 ± 2.1
8,CCS(=O)(=O)c1cccc(-c2cc(C(=O)NC3CCN(C)CC3)c(C)c3[nH]c4ncc(C)cc4c23)c1,79.9 ± 8.1
9,COCCOc1ccc2c(c1)ncn2-c1ccc2cccc(N3CCC(N)CC3)c2n1,24.4 ± 7.1
10,CC(C)(C)c1ccc(S(=O)(=O)/C=C/C#N)cc1,-17 ± 7.6
11,Cc1c(NC(=O)OC[C@@H]2COCCN2)cn2ncnc(Nc3ccc4c(cnn4Cc4cccc(F)c4)c3)c12,-10.7 ± 4.8
12,CCn1c(=O)c(-c2ccc(-c3cncs3)cc2Cl)cc2cnc(Nc3ccc(N4CCN(C)CC4)cc3)nc21,43.6 ± 6.3
13,COc1ccc(F)c(F)c1C(=O)c1cnc(NC2CCN(S(C)(=O)=O)CC2)nc1N,4.07 ± 8.4
14,Cc1c(Cn2c(C)nc3c(C(=O)O)cc(N4CCOCC4)cc32)cccc1C(F)(F)F,1.17 ± 7.4
15,COc1nccc(-c2c(-c3ccc(F)cc3)ncn2[C@H]2CC[C@H](O)CC2)n1,-2.94 ± 9.9
16,CNC(=O)c1cccc(-c2ccc3c(N4CCOC[C@@H]4C)nc(N4CCOC[C@@H]4C)nc3n2)c1 [Vistusertib (AZD2014)],9.57 ± 9.3
17,Cl.Cl.NC1(c2ccc(-c3nc4ccn5c(=O)[nH]nc5c4cc3-c3ccccc3)cc2)CCC1,-1.31 ± 6.8
18,COc1cc2nccc(Oc3ccc(NC(=O)C4(C(=O)Nc5ccc(F)cc5)CC4)cc3)c2cc1OC.O=C(O)C[C@H](O)C(=O)O [Cabozantinib malate (XL184)],4.34 ± 3.9
19,Cc1ccc(C(=O)Nc2ccc(CN3CCN(C)CC3)c(C(F)(F)F)c2)cc1C#Cc1cnc2[nH]ncc2c1,29.4 ± 11

row,Structure (SMILES),percent reduction in TR-FRET probe signal [%]
1,Cc1ccc(Nc2nccc(N(C)c3ccc4c(C)n(C)nc4c3)n2)cc1S(N)(=O)=O [Pazopanib HCl],3.07 ± 12
2,Cl.N=C(N)NC(=N)NCCc1ccccc1 [Phenformin HCl],12.1 ± 8.3
3,Cn1cc(C2=C(c3ccc(Cl)cc3Cl)C(=O)NC2=O)c2ccccc21,-6.53 ± 5.3
4,O=C(O)[C@]1(Cc2cccc(Nc3nccs3)n2)CC[C@@H](Oc2cccc(Cl)c2F)CC1,19.3 ± 12
5,N#CC[C@@H](C1CCCC1)n1cc(-c2ncnc3[nH]ccc23)cn1,19.4 ± 9.1
6,CC[C@@](C)(Nc1ccnc(-c2c[nH]c3ncccc23)n1)C(=O)NCC(F)(F)F [Decernotinib (VX-509)],-1.74 ± 4.4
7,COc1ccc(-c2cc3c(C)nc(N)nc3n([C@H]3CC[C@H](OCCO)CC3)c2=O)cn1,-8.41 ± 7.5
8,O=C(Nc1ccc(-c2ccnc(Nc3ccc(N4CCOCC4)cc3)n2)cc1)[C@@H]1CCCN1,6.52 ± 10
9,CS(=O)(=O)c1cccc(CNc2nc(Nc3ccc4c(c3)CCC(=O)N4)ncc2C(F)(F)F)c1,39.5 ± 13
10,CS(=O)(=O)CCNCc1ccc(-c2ccc3ncnc(Nc4ccc(OCc5cccc(F)c5)c(Cl)c4)c3c2)o1.Cc1ccc(S(=O)(=O)O)cc1.Cc1ccc(S(=O)(=O)O)cc1,19.5 ± 21
11,CNC(=O)c1cc(Oc2ccc(NC(=O)Nc3ccc(Cl)c(C(F)(F)F)c3)cc2)ccn1 [Sorafenib],17.5 ± 6.7
12,C[C@@H](Oc1cc(-c2cnn(C3CCNCC3)c2)cnc1N)c1c(Cl)ccc(F)c1Cl,35.4 ± 13
13,CN1CCC(COc2cnc(-c3cccc(Cn4nc(-c5cccc(C#N)c5)ccc4=O)c3)nc2)CC1,6 ± 15
14,CN1CCN(C2CCN(C(=O)Nc3cc(Oc4ccc(NC(=O)C5(C(=O)Nc6ccc(F)cc6)CC5)c(F)c4)ccn3)CC2)CC1 [Golvatinib (E7050)],0.527 ± 8
15,C[C@@H](N)[C@H]1CC[C@H](C(=O)Nc2ccncc2)CC1.Cl.Cl,2.66 ± 6.8
16,CCN(CC)CCCCNc1ncc2cc(-c3cc(OC)cc(OC)c3)c(NC(=O)NC(C)(C)C)nc2n1,-17.7 ± 31
17,Cc1cn(-c2cc(NC(=O)c3ccc(C)c(Nc4nccc(-c5cccnc5)n4)c3)cc(C(F)(F)F)c2)cn1 [Nilotinib (AMN-107)],17.5 ± 28
18,CC(C)(C#N)c1ccc(N2C(=O)OCc3cnc4ccc(-c5cnc6ccccc6c5)cc4c32)cc1,-6.23 ± 1.2
19,"CCCS(=O)(=O)Nc1ccc(F)c(C(=O)c2c[nH]c3ncc(-c4ccc(Cl)cc4)cc23)c1F [Vemurafenib (PLX4032, RG7204)]",4.16 ± 3
